Source: PubChem BioAssay (Tox21)
Several values for one entry are separate records, joined by “and”; a condition that tells them apart may be missing. Equal entries are not always repeated. Unmarked numbers belong to inactive results. Records with an inconclusive call do not appear. Where a call stands in place of a potency, no number is given. Activity calls are given as the source filed them. Unless noted, calls follow the shape of the dose curve; as a rule, active = well fitted curve in the direction sought with a large enough effect in the repeat runs; inconclusive = weak or mixed curves; inactive = no such curve, though single readings can be large; an effect the other way counts as inactive or inconclusive.

Assays:
[1] = biological target: Thyrotropin-releasing hormone receptor (Homo sapiens) (UniProt P34981); assay: qHTS assay to identify small molecule agonists of the thyrotropin-releasing hormone receptor (TRHR) signaling pathway (AID 1346891; calls by dose curve;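 also: HEK293 cells expressing TRHR with calcium dye readout; series mostly up to about 58 µM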)
In short: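 Agonist-mode calcium mobilisation screen: TRHR-transfected HEK293 cells cultured overnight (18 h), dye-loaded for 2 h at 37 °C, exposed to compounds, and monitored by fluorescence for 3 min.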

[2] = Human pregnane X receptor (PXR) small molecule agonists, qHTS cell viability counter screen (AID 1346977); also: nearly all actives have a fitted effect of over 50% in size; also: potency is read from the fitted curve at half-maximal effect
In short: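 Measures live-cell protease fluorescence (CellTiter-Fluor) in PXR-Luc HepG2 cells treated 24hr with compounds at 37C. Cells had 5hr to attach before pin transfer of DMSO solutions.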

[3] = Caspase-3/7 induction in HepG2 cells by small molecules, qHTS assay (AID 1346978); also: nearly all actives have a fitted effect of over 15% in size
In short: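 Wild-type HepG2 cells (2,000/well) were settled 5 h at 37 C, 5% CO2, then exposed to compounds in DMSO for 17 h. Caspase-3/7 activity was read by luminescence 30 min after adding Caspase-Glo 3/7 reagent at room temperature.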

[4] = Caspase-3/7 induction in CHO-K1 cells by small molecules, qHTS cell viability counter screen (AID 1346979); also: nearly all actives have a fitted effect of over 35% in size; also: potency is read from the fitted curve at half-maximal effect
In short: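 In the same wells as the caspase read, viability of compound-treated wild-type CHO-K1 cells was assessed using CellTiter-Fluor, added after 16hr at 37C and measured by fluorescence following 1hr further incubation.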

[5] = Caspase-3/7 induction in CHO-K1 cells by small molecules, qHTS assay (AID 1346980); also: nearly all actives have a fitted effect of over 15% in size
In short: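 Wild-type cells were seeded at 1,500 per well and settled 5 hr at 37 C, 5% CO2, then exposed to DMSO-dissolved compounds for 17 hr. Caspase-Glo 3/7 reagent was added, and luminescence was read after 30min at room temperature.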

[6] = Caspase-3/7 induction in HepG2 cells by small molecules, qHTS cell viability counter screen (AID 1346981); also: nearly all actives have a fitted effect of over 30% in size; also: potency is read from the fitted curve at half-maximal effect
In short: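 In this quantitative HTS counter screen, compounds delivered in DMSO were left on unmodified HepG2 cells for 16 hr at 37 C. Viability was then determined fluorometrically with CellTiter-Fluor, in parallel with caspase-3/7 induction in the same wells.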

[7] = biological target: Nuclear receptor subfamily 1 group I member 2 (Homo sapiens) (UniProt O75469); assay: Human pregnane X receptor (PXR) small molecule agonists, qHTS assay (AID 1346982); also: nearly all actives have a fitted effect of over 35% in size; also: potency is read from the fitted curve at half-maximal effect
In short: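 Reporter HepG2 cells expressing PXR-Luc are cultured in charcoal-stripped FBS (5%), treated with compounds for 24 hr at 37 C, and assayed by ONE-Glo luminescence after 30 min at room temperature.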

[8] = biological target: Acetylcholinesterase (Homo sapiens) (UniProt P22303); assay: Acetylcholinesterase (AChE) small molecule antagonists: enzyme-based qHTS assay (AID 1347397; calls by dose curve; also: nearly all actives have a fitted effect of over 55% in size); details: Potency: AChE enzyme activity inhibition
In short: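 Tox21 library chemicals are tested in qHTS format against recombinant human AChE. The enzyme, dispensed at 50 mU/mL, sits with compound for 30 min at room temperature. A DTNB–acetylthiocholine cocktail follows, and colour is read after 10 min.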

[9] = biological target: Acetylcholinesterase (Homo sapiens) (UniProt P22303); assay: Acetylcholinesterase (AChE) small molecule antagonists: fluorescence cell-based qHTS assay (AID 1347398; calls by dose curve; also: nearly all actives have a fitted effect of over 50% in size; also: potency is read from the fitted curve at half-maximal effect); details: Potency: AChE activity
In short: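 Cellular AChE inhibition: SH-SY5Y cells treated with test chemical for 30 min at 37 C, then acetylthiocholine hydrolysis followed over 40 min at room temperature via thiocholine-reactive Thiolite Green fluorescence (490/520 nm).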

[10] = biological target: Acetylcholinesterase (Homo sapiens) (UniProt P22303); assay: Acetylcholinesterase (AChE) small molecule antagonists: enzyme-based qHTS assay with human liver microsomes (AID 1347399; calls by dose curve; also: nearly all actives have a fitted effect of over 60% in size); details: Potency: qHTS inhibition
In short: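 Recombinant human AChE (50 mU/mL in the enzyme mix) and human liver microsomes (0.25 mg/mL final) were preincubated with compound and NADPH (0.25 mg/mL final) for 30 min at 37 C. Acetylthiocholine/DTNB was then added; thiocholine was read colorimetrically after 10 min at room temperature.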

[11] = biological target: Cytochrome P450 2D6 (Homo sapiens) (UniProt P10635); assay: Cytochrome P450 Family 2 Subfamily D Member 6 (CYP2D6) small molecule antagonists: luciferase reporter qHTS assay (AID 1671196); also: nearly all actives have a fitted effect of over 50% in size; also: potency is read from the fitted curve at half-maximal effect
In short: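 Test chemicals meet CYP2D6 plus proluciferin substrate (10 min, RT); NADPH regenerating solution then drives turnover for 1 h. Detection reagent halts the reaction; luminescence measured after 20 min.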

[12] = biological target: Cytochrome P450 2C19 (Homo sapiens) (UniProt P33261); assay: Cytochrome P450 Family 2 Subfamily C Member 19 (CYP2C19) small molecule antagonists: luciferase reporter qHTS assay (AID 1671197); also: nearly all actives have a fitted effect of over 65% in size; also: potency is read from the fitted curve at half-maximal effect
In short: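 P450-Glo CYP2C19 screening system; proluciferin substrate; DMSO compound stocks; 10 min RT preincubation; NADPH regeneration, 1 h at 37C; luciferin detection reagent, 20 min RT; luminescence as RLU.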

[13] = biological target: Cytochrome P450 2C9 (Homo sapiens) (UniProt P11712); assay: Cytochrome P450 Family 2 Subfamily C Member 9 (CYP2C9) small molecule antagonists: luciferase reporter qHTS assay (AID 1671198); also: nearly all actives have a fitted effect of over 50% in size; also: potency is read from the fitted curve at half-maximal effect
In short: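 CYP2C9 activity was measured with a P450-Glo proluciferin substrate. Enzyme–substrate mix was held with compound for 10 min at room temperature, then NADPH regeneration solution was added for 1 h at 37C. Luciferin product was read as luminescence.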

[14] = biological target: Cytochrome P450 1A2 (Homo sapiens) (UniProt P05177); assay: Cytochrome P450 Family 1 Subfamily A Member 2 (CYP1A2) small molecule antagonists: luciferase reporter qHTS assay (AID 1671199); also: nearly all actives have a fitted effect of over 50% in size; also: potency is read from the fitted curve at half-maximal effect
In short: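 Steps: enzyme-substrate mix dispensed; test compounds and furafylline control pinned in; 10 min room temperature; NADPH regeneration solution added, 1 h; reaction stopped with luciferin detection reagent; luminescence read after 20 min.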

[15] = biological target: Voltage-gated inwardly rectifying potassium channel KCNH2 (Homo sapiens) (UniProt Q12809); assay: Human Ether-a-go-go-Related Gene (hERG) channel small molecule antagonists: fluorescence cell-based qHTS assay (AID 1671200); also: nearly all actives have a fitted effect of over 50% in size; also: potency is read from the fitted curve at half-maximal effect
In short: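 Quantitative HTS in hERG-U2OS cells: thallium entry through the channel reports activity, read as continuous 480/540 nm fluorescence over 2 min after stimulus addition.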

[16] = biological target: Cytochrome P450 3A4 (Homo sapiens) (UniProt P08684); assay: Cytochrome P450 Family 3 Subfamily A Member 4 (CYP3A4) small molecule antagonists: luciferase reporter qHTS assay (AID 1671201); also: nearly all actives have a fitted effect of over 50% in size; also: potency is read from the fitted curve at half-maximal effect
In short: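 Inhibition of CYP3A4 is measured as loss of light: the enzyme converts a proluciferin substrate to luciferin, detected luminescently. Reaction ran 1 h at room temperature with NADPH regeneration after a 10 min compound preincubation.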

[17] = biological target: Acetylcholinesterase (Homo sapiens) (UniProt P22303); assay: Acetylcholinesterase (AChE) small molecule antagonists: colormetric cell-based qHTS assay (AID 1347395; calls by dose curve; also: nearly all actives have a fitted effect of over 30% in size; also: potency is read from the fitted curve at half-maximal effect)
In short: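 Endogenous AChE of human neuroblastoma SH-SY5Y cells was measured with an Ellman-type DTNB/acetylthiocholine mix. Compound pretreatment lasted 30 min at 37 C; substrate reaction ran 90 min at 37 C.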

[18] = biological target: Nuclear receptor subfamily 1 group I member 2 (Rattus norvegicus) (UniProt Q9R1A7); assay: Rat pregnane X receptor (rPXR) activation by small molecules, qHTS assay (AID 1346983); details: rPXR luciferase reporter cells, One-Glo luminescence, 24 h; max activation: stronger effect = higher value; also: nearly all actives have a fitted effect of over 20% in size
In short: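 Cell-based rPXR luciferase reporter assay, 2,000 cells per well, rested 5hr at 37 C before compound addition in DMSO, then 24 hr at 37 C. One-Glo reagent was added and luminescence read after 30 min at room temperature.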

[19] = biological target: Nuclear receptor subfamily 1 group I member 2 (Homo sapiens) (UniProt O75469); assay: CYP3A4 induction through human pregnane X receptor (PXR) by small molecules, qHTS assay (AID 1346984); also: nearly all actives have a fitted effect of over 40% in size
In short: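 Induction measured in HepG2-based DPX-2 cells co-expressing human PXR and a CYP3A4 promoter-driven luciferase. After a 24-hour compound exposure, cells received CYP3A4 luciferin substrate at 3uM final for 3 hours, and light output was then recorded.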

[20] = biological target: Nuclear receptor subfamily 1 group I member 2 (Homo sapiens) (UniProt O75469); assay: Human pregnane X receptor (PXR) activation by small molecules, qHTS assay (AID 1346985); also: nearly all actives have a fitted effect of over 40% in size
In short: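 DPX-2 cells (HepG2 co-transfected with a PXR response element and a CYP3A4-promoter luciferase construct) were seeded at 2,000 per well, rested 5 hr at 37C, then exposed to DMSO-dissolved compounds for 24 hr. Activation was read as luciferase luminescence.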

Sequence of Cytochrome P450 2C19 (Homo sapiens) (P33261 whole entry, looked up): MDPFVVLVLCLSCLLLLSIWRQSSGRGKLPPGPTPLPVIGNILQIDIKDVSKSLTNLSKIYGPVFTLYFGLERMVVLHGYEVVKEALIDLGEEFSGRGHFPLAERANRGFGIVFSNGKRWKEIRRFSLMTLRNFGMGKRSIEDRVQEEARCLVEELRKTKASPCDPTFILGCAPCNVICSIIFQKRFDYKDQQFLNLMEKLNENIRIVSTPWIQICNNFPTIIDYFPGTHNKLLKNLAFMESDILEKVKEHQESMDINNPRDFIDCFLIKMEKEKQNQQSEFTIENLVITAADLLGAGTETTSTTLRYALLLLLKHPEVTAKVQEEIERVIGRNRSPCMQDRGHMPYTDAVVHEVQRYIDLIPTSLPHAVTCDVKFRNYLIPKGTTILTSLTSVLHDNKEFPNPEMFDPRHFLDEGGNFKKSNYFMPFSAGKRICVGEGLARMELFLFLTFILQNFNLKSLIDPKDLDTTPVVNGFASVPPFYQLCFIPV
Sequence of Cytochrome P450 1A2 (Homo sapiens) (P05177 whole entry, looked up): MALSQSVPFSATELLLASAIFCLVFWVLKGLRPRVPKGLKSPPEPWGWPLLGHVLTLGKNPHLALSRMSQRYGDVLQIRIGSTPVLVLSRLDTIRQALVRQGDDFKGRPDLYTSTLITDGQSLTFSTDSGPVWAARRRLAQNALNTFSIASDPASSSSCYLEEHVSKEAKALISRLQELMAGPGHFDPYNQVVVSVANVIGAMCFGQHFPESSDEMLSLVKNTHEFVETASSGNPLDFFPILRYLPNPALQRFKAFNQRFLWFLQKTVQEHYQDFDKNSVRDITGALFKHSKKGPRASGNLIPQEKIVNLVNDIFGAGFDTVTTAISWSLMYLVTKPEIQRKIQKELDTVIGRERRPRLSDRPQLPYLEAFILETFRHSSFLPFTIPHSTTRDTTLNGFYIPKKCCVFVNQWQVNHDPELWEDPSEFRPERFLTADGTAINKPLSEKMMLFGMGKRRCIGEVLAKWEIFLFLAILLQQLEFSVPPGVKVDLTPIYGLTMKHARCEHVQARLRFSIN
Sequence of Cytochrome P450 2D6 (Homo sapiens) (P10635 whole entry, looked up): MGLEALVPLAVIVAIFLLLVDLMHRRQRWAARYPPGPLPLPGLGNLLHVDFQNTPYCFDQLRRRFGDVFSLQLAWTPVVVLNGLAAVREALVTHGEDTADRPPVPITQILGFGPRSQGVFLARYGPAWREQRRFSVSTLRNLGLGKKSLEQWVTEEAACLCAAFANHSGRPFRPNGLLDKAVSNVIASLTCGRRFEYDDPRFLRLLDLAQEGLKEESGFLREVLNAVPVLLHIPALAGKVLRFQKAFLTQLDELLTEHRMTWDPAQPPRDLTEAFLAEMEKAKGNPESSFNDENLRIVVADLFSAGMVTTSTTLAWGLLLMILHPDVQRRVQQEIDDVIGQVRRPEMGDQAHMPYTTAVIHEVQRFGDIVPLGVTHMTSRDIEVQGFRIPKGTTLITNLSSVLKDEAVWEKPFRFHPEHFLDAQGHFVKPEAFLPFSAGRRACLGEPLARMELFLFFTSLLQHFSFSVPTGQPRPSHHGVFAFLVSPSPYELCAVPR
Sequence of Thyrotropin-releasing hormone receptor (Homo sapiens) (P34981 whole entry, looked up): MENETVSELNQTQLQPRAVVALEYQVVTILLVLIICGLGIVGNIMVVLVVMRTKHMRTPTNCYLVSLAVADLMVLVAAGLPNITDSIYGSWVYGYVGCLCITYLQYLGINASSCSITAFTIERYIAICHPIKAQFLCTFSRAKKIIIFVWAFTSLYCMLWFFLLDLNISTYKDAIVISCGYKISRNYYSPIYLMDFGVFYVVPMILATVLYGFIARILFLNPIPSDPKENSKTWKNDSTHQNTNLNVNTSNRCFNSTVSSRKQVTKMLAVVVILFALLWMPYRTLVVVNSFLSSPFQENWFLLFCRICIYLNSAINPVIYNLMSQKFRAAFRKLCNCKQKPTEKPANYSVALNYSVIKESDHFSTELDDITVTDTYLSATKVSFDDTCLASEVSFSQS
Sequence of Voltage-gated inwardly rectifying potassium channel KCNH2 (Homo sapiens) (Q12809 whole entry, looked up): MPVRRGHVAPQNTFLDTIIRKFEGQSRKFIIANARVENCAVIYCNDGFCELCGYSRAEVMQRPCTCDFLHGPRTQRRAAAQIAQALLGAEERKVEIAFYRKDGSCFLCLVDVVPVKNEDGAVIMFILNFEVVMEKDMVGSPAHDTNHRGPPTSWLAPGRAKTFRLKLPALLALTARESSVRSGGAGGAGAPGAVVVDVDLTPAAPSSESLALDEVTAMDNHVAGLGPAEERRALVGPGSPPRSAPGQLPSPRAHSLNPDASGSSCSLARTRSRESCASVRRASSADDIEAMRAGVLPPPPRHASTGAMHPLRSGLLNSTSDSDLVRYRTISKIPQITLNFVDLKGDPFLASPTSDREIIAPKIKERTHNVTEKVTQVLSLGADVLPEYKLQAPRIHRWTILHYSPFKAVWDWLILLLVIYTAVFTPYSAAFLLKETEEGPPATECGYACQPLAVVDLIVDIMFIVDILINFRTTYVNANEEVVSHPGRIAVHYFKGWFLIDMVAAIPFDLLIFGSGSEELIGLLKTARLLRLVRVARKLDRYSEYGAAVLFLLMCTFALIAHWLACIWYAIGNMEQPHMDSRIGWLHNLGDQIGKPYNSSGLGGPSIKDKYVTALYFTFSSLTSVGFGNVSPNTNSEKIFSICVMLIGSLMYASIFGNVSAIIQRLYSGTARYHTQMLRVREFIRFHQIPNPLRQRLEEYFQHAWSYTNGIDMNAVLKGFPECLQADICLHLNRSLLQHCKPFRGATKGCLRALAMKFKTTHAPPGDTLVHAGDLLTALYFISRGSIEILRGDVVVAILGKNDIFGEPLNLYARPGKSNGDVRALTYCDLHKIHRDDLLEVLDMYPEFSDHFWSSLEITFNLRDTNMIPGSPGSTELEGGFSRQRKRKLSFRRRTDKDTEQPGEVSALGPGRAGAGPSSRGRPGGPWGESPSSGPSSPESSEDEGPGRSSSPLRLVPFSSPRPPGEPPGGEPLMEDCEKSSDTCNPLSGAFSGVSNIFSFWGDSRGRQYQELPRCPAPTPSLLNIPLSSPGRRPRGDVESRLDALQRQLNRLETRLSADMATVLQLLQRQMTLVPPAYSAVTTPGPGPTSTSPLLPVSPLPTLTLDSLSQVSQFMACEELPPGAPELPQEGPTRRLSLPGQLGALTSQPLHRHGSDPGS
Sequence of Cytochrome P450 3A4 (Homo sapiens) (P08684 whole entry, looked up): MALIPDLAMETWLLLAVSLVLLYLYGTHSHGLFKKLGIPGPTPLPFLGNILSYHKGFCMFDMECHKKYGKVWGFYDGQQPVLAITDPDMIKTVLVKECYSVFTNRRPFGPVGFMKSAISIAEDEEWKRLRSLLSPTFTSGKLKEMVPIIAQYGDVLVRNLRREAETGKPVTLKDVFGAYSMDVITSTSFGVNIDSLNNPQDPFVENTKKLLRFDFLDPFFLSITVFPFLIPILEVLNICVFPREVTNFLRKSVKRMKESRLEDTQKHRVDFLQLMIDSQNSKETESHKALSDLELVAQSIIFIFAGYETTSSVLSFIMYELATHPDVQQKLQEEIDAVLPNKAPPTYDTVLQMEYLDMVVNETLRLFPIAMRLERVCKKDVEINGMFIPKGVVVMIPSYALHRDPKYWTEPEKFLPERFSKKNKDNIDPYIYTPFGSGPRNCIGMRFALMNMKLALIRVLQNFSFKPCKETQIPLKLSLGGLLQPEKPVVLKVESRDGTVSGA
Sequence of Cytochrome P450 2C9 (Homo sapiens) (P11712 whole entry, looked up): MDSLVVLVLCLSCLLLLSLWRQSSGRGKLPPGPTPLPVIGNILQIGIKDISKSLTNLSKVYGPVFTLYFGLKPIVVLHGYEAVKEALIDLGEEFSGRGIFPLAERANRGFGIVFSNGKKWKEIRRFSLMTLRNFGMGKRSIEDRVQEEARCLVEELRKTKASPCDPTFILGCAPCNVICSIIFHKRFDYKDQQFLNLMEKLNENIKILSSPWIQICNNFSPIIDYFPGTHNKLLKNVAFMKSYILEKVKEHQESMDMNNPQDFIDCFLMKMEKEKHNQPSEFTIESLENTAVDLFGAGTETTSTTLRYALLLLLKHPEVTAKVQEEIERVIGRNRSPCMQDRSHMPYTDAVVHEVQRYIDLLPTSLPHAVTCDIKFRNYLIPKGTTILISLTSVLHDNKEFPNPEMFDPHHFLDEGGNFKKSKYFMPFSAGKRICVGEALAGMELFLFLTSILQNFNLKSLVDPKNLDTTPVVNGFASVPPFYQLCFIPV
Sequence of Acetylcholinesterase (Homo sapiens) (P22303 whole entry, looked up): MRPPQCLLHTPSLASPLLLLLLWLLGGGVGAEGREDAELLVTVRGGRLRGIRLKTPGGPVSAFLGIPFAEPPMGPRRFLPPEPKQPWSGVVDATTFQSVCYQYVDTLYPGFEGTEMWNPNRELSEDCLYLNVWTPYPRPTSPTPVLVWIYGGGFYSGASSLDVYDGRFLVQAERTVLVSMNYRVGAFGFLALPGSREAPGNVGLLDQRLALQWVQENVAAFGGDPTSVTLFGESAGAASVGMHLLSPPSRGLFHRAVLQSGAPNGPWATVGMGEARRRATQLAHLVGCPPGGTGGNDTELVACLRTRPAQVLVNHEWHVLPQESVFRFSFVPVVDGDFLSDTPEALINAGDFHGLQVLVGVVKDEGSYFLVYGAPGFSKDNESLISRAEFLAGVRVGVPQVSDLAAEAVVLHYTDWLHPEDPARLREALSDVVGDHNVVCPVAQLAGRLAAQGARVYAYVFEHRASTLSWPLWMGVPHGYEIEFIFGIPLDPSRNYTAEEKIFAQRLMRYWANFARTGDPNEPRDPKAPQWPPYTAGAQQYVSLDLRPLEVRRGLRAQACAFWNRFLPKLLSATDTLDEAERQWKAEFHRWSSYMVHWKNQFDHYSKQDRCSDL

Structure (SMILES)	Potency [1]	Potency [2]	Potency [3]	Potency [4]	Potency [5]	Potency [6]	Potency [7]	Potency [8]	Potency [9]	Potency [10]	Potency [11]	Potency [12]	Potency [13]	Potency [14]	Potency [15]	Potency [16]	Potency [17]	max activation [18] [%]	Potency [19]	Potency [20]
ClCCCCBr	inactive	inactive	inactive	inactive	inactive	inactive	inactive	inactive	inactive	inactive	inactive	inactive	inactive	inactive	inactive	inactive				
N#Cc1ccc(Cl)cc1	inactive	inactive	inactive	inactive	inactive	inactive	inactive	inactive	inactive	inactive			inactive	inactive	inactive	inactive				
CN(N=O)c1ccc([N+](=O)[O-])cc1	inactive	inactive	inactive	inactive	inactive	inactive	inactive	inactive		inactive		35.6 µM (active)		6.33 µM (active)	inactive	inactive	63.3 µM (active)			
CCOC(=O)CBr	inactive	inactive	inactive	inactive	inactive	inactive	inactive	inactive	inactive	inactive	40.1 µM (active)	40.1 µM (active)		63.6 µM (active)	inactive	inactive				
CCOP(=S)(Oc1ccc([N+](=O)[O-])cc1)c1ccccc1 (centres undefined)	inactive	inactive	inactive	inactive	inactive	inactive	inactive	inactive	inactive				0.564 µM (active)	5.64 µM (active)	0.616 µM (active)	1.59 µM (active)	inactive			
ClCc1cccc(Cl)c1	inactive	inactive	inactive	inactive	inactive	inactive	inactive	inactive	inactive			inactive	inactive	inactive	inactive	inactive	inactive			
C=CC(C)=O	inactive	inactive	inactive	inactive	inactive	inactive	inactive	inactive	inactive	inactive	inactive		inactive		inactive	inactive				
COC(=O)C(Cl)C(=O)OC	inactive	inactive	inactive	inactive	inactive	inactive	inactive	inactive	inactive	inactive	inactive		inactive	inactive	inactive	inactive				
O=C(CCl)c1ccc(Cl)cc1Cl	inactive	inactive	inactive	68.2 µM (active) and 26.6 µM (active)	inactive	inactive	60.8 µM (active) and 29.8 µM (active)	inactive	inactive	inactive	39.8 µM (active) and 38.9 µM (active)	17.8 µM (active) and 9.77 µM (active)		35.4 µM (active) and 12.9 µM (active)	inactive	inactive				
CCCCCCCCCC(=O)O[C@H]1CC[C@H]2[C@@H]3CCC4=CC(=O)CC[C@@H]4[C@H]3CC[C@]12C	inactive	inactive	inactive	inactive	inactive	inactive		inactive	inactive	inactive	inactive	21.9 µM (active)	15.5 µM (active)	inactive	inactive			-0.997	inactive	inactive
COP(=S)(OC)Oc1ccc([N+](=O)[O-])cc1Cl	inactive	34.4 µM (active)	inactive	68.6 µM (active)	inactive	61.1 µM (active)	inactive	inactive	inactive			39.9 µM (active)	20 µM (active)	22.4 µM (active)	inactive	6.33 µM (active)	inactive			
CCOc1ccc(C(C)(C)COCc2cccc(Oc3ccccc3)c2)cc1	inactive	inactive	inactive	inactive	inactive	inactive		inactive	inactive	inactive	35.6 µM (active)	17.8 µM (active)	6.33 µM (active)		inactive	inactive				
[CH3][Sn]([CH3])([Cl])[Cl]	inactive	inactive	inactive	31.1 µM (active) and 54.5 µM (active)	inactive	inactive	inactive	inactive	inactive	inactive			inactive	inactive	inactive	inactive				
CCOP(=S)(OCC)SCSCC	inactive	inactive	inactive	inactive	inactive	inactive	inactive	inactive		inactive		20 µM (active)		22.4 µM (active)	inactive	6.33 µM (active)	63.3 µM (active)			
BrCC(Br)C1CCC(Br)C(Br)C1 (centres undefined)	inactive	inactive	inactive	inactive	inactive	inactive	48.3 µM (active)	inactive	inactive				31.6 µM (active)			inactive	inactive			
C=CC[C@]1(O)CC[C@H]2[C@@H]3CCC4=CC(=O)CCC4=C3C=C[C@@]21C	inactive	inactive	inactive	7.5 µM (active)	inactive	inactive	inactive	inactive	6.92 µM (active)					inactive	inactive		inactive			
CCCCc1c(C)nc(NCC)nc1OS(=O)(=O)N(C)C	inactive	61.1 µM (active)	inactive	61.1 µM (active)	inactive	61.1 µM (active)	9.69 µM (active)	inactive		inactive		79.6 µM (active)	31.7 µM (active)	12.6 µM (active)		12.6 µM (active)	inactive			
